Test results as given in PubChem BioAssay (NCATS).
Records with an inconclusive call do not appear. Active and inactive are the calls of the source. Calls come from the whole dose curve; as a rule, active = well fitted inhibition curve with a large enough effect; inconclusive = small, poorly fitted or top-dose-only effect; inactive = flat fitted curve, though single readings scatter.

How the values were obtained:
Experiment in all cases: Cytotoxic Profiling of Annotated Libraries Using Quantitative High-Throughput Screening (AID 1296008); note: nearly all actives have a fitted effect of over 60% in size
Details in all cases: Five cell lines viability, CellTiter-Glo ATP luminescence, 48-72 h; max response: active compounds read low
CRL-7250 = system: CRL-7250
Method in brief: (§1)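 Cytotoxicity was measured as CellTiter-Glo ATP luminescence, read after 10 min at room temperature. Compound treatment of the cells lasted 48 or 72 hr at 37 degrees Celsius in a qHTS format.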

HEK293 = system: HEK293
Method in brief: as §1

HaCat = system: HaCat
Method in brief: as §1

KB-3-1 = system: KB-3-1
Method in brief: as §1

NIH3T3 = system: NIH3T3
Method in brief: as §1

Measured: max response
% is set by controls: 0 for no effect and ±100 for the full control effect.

C=C1CCC2C(C)(COC3OC(COC(=O)CC(=O)O)C(O)C(O)C3O)CCCC2(C)C1CCC1=CCOC1=O (stereo not given)
inactive: CRL-7250 | HEK293 | HaCat -2.95% | KB-3-1 | NIH3T3

CC(C)=CCc1ccc(Oc2c(O)cc(C)cc2CO)c(C(=O)O)c1O
inactive: CRL-7250 -1.26% | HEK293 | HaCat | KB-3-1 | NIH3T3

O=C1NCc2nc3ccccc3c(=O)n2C1Cc1c[nH]c2ccccc12 (stereo not given)
inactive: CRL-7250 -3.24% | HEK293 | HaCat 1.57% | KB-3-1 3.31% | NIH3T3

COC(=O)C1(Cc2ccc(O)cc2)OC(=O)C(OC)=C1c1ccc(O)cc1 (stereo not given)
inactive: CRL-7250 -4.87% | HEK293 | HaCat -3.39% | KB-3-1 | NIH3T3

COc1ccc2c(c1)O[C@H](O[C@@H]1O[C@H](CO)[C@@H](O)[C@H](O)[C@H]1O)C(=O)N2
inactive: CRL-7250 | HEK293 | HaCat -4.71% | KB-3-1 | NIH3T3

O=C(O)Cc1nn(Cc2nc3cc(C(F)(F)F)ccc3s2)c(=O)c2nccnc12
inactive: CRL-7250 | HEK293 | HaCat | KB-3-1 9.35% | NIH3T3 3.31%

C[C@H]1[C@H](C)CC[C@]2(C(=O)O[C@@H]3O[C@H](CO)[C@@H](O)[C@H](O)[C@H]3O)CC[C@]3(C(=O)O)C(=CCC4[C@@]5(C)CC[C@H](O[C@@H]6O[C@H](CO)[C@@H](O)[C@H](O)[C@H]6O)C(C)(C)C5CC[C@]43C)[C@H]12 (stereo not given in full)
inactive: CRL-7250 3.01% | HEK293 | HaCat | KB-3-1 2.34% | NIH3T3 -5.27%

CCOC(=O)Nc1nc2ccccc2[nH]1
inactive: CRL-7250 3.6% | HEK293 | HaCat -2.18% | KB-3-1 2.03% | NIH3T3

COc1cc(C2Oc3c(O)cc(CCCO)cc3C2CO)ccc1O[C@H]1O[C@H](C)[C@@H](O)[C@H](O)[C@@H]1O (stereo not given in full)
inactive: CRL-7250 0.29% | HEK293 | HaCat 3.18% | KB-3-1 | NIH3T3 -0.439%

CC1=CC(=O)C[C@H]2[C@@H]1CC[C@@H](C)[C@]21CO[C@H](c2ccoc2)C1=O
inactive: CRL-7250 3.91% | HEK293 | HaCat | KB-3-1 -0.71% | NIH3T3 -2.85%

NCCCC[C@H](NC(=O)[C@@H]1Cc2ccccc2CN1C(=O)CCC(=O)c1ccccc1)C(=O)NCC(c1ccccc1)c1ccccc1
inactive: CRL-7250 | HEK293 | HaCat | KB-3-1 | NIH3T3 3.99%

O=C(NCc1ccc(OC(F)(F)F)cc1)C1c2ccccc2C(=O)N1C1CCOCC1 (stereo not given)
inactive: CRL-7250 | HEK293 | HaCat -6.26% | KB-3-1 | NIH3T3

CCC(NC(=O)CC(NC(=O)C(CO)NC(=O)C(CC)NC(=O)c1ccc[nH]1)c1ccccc1)C(=O)O (stereo not given)
inactive: CRL-7250 -9.47% | HEK293 | HaCat -0.876% | KB-3-1 | NIH3T3

CC1=CC(=O)OC(C)(CC(C)(O)C(=O)O)C1 (stereo not given)
inactive: CRL-7250 -4.45% | HEK293 | HaCat -5.61% | KB-3-1 6.61% | NIH3T3 0.862%

O=C(O[C@H]1[C@@H]2C=CO[C@@H](O[C@@H]3O[C@H](CO)[C@@H](O)[C@H](O)[C@H]3O)[C@@H]2[C@@]2(CO)O[C@@H]12)c1ccc(O)cc1
inactive: CRL-7250 1.96% | HEK293 | HaCat | KB-3-1 3.57% | NIH3T3

Clc1ccc2c(c1)C1=NCCN1c1c(-c3noc(C4CC4)n3)ncn1-2
inactive: CRL-7250 | HEK293 | HaCat | KB-3-1 | NIH3T3

C=C1CCC2C(C)(C)CC(=O)CC2(C)C1CCC(C)CCOC(C)=O (stereo not given)
inactive: CRL-7250 | HEK293 | HaCat | KB-3-1 5.05% | NIH3T3

O=C(CCCCc1ccc2ccccc2c1)C(F)(F)F
inactive: CRL-7250 3.49% | HEK293 | HaCat | KB-3-1 2.37% | NIH3T3

CC(C)[C@@H](C)/C=C/[C@@H](C)[C@H]1CC[C@H]2C3=CC=C4C[C@@H](O)CC[C@]4(C)[C@H]3CC[C@]12C
inactive: CRL-7250 -9.59% | HEK293 | HaCat -1.06% | KB-3-1 | NIH3T3 -4.11%

COc1cc(/C=C/CO)ccc1O[C@@H]1O[C@H](CO)[C@@H](O)[C@H](O)[C@H]1O
inactive: CRL-7250 -3.79% | HEK293 | HaCat | KB-3-1 9.42% | NIH3T3
